Screens as filed in PubChem.
D1 antag = human D1 dopamine receptor antagonism; P21728; HEK293 TREx D1 cells, calcium flux, dopamine EC80; active compounds read low; activity change, negative = inhibition, % at 10 µM; hit rate 3.2% among 360,000; AID 504652; in the data active = activity change below about -30%; also: % is scaled to controls: 0 for no effect and ±100 for the full control effect
Target sequence (P21728 whole entry, looked up): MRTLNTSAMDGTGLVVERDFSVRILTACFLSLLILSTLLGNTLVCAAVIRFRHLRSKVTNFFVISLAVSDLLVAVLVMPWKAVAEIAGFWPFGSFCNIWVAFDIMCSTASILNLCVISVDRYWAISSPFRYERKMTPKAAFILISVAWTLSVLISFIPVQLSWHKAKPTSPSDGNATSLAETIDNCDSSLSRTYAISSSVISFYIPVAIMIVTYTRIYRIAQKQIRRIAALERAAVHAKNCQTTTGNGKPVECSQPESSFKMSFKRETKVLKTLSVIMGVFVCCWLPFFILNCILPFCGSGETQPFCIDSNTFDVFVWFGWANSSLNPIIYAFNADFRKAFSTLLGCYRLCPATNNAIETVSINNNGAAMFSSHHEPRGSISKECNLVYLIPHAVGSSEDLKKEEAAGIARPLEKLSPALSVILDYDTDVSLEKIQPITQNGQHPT
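Calcium flux readout: force-coupled, inducible Hek293 Trex D1 line, cells induced overnight at 30 C with tetracycline, dye-loaded 30–90 min at RT. Antagonism scored against EC80 dopamine challenge given 180 s after compound.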
TRPV1 potentiator = human TRPV1 potentiation | hit rate 0.02% among 320,000 | potentiation, % at 8.33 µM | AID 540277 | Q8NER1 | TRPV1-expressing cells, Fluo-8 calcium influx, capsaicin EC20 potentiation; in the data active = potentiation above about 80%; inconclusive = between about 30% and that limit; also: 0% is about no effect
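Cells expressing TRPV1 were dye-loaded with Fluo-8 and read kinetically: 10 s baseline, 3 min after compound (agonist portion), then 2 min after EC20 capsaicin (allosteric enhancer portion). Calcium-bound dye fluorescence at 480/520 nm.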
D1 PAM = enhances dopamine response at the human D1 receptor; HEK293 TREx D1 cells, calcium flux, dopamine EC20 potentiation; potentiation, % at 10 µM; hit rate 0.036% among 360,000; in the data active = potentiation above about 30%; also: 0% is about no effect
D1 ag = activates the human D1 dopamine receptor; HEK293 T-REx D1 cells, calcium flux, agonist mode; activation, % at 2 µM; P21728; hit rate 1% among 360,000; AID 504660; in the data active = activation above about 30%; also: 0% is about no effect
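Inducible HEK293 T-REx D1 cells, force-coupled to calcium signalling, were plated at 4000 cells/well with tetracycline and held overnight at 30 C. After no-wash calcium dye loading, compound-evoked calcium rise over 180 s flagged agonists.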
TRPV1 ag = activates the human vanilloid receptor TRPV1; Q8NER1; TRPV1-expressing cells, Fluo-8 calcium influx, agonist mode; activation, % at 8.33 µM; hit rate 0.19% among 320,000; in the data active = activation above about 80%; inconclusive = between about 30% and that limit; also: 0% is about no effect
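Cells expressing TRPV1 were dye-loaded with Fluo-8 and read kinetically: 10 s baseline, 3 min after compound (agonist portion), then 2 min after EC20 capsaicin (allosteric enhancer portion). Calcium-bound dye fluorescence at 480/520 nm.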
Starred values were filed as active, the others as inactive; ? = inconclusive; . = no result given; ! = a repeat was not active. Compounds with a hit are over-represented: about 4.2% of the library has one in this group of screens.

SMILES	D1 antag	TRPV1 potentiator	D1 PAM	D1 ag	TRPV1 ag
COc1ccc(OCC(=O)N2CCN(c3cccc(Cl)c3)CC2)cc1	4.7	-12.4	-0.4	-1.1	19.3
CC(=O)c1c(C)[nH]c(C(=O)CN2CCN(S(=O)(=O)c3ccccc3[N+](=O)[O-])CC2)c1C	-30.6*	2.1	-4.1	7.0	0.2
CCc1ccc(-c2nc(CN3CCC(C(=O)NCc4ccc(F)cc4)CC3)c(C)o2)cc1	-9.8	-5.4	1.7	33.3*	17.5
CN(C)CCCNc1ncc(C(F)(F)F)cc1Cl	12.4	12.2	0.1	1.4	2.3
Cc1cc(-c2nnc(-c3cc4ccccc4oc3=O)o2)c(C)n1-c1ccccc1	-42.6*	-12.1	-0.7	2.7	11.2
COc1ccc(OCC(O)Cn2c(=N)n(CCN3CCCCC3)c3ccccc32)cc1 (stereo not given)	12.5	5.2	-2.5	-0.2	-0.1
C=CCOC(=O)C1=C(C)NC(C)=C(C(=O)OCC=C)C1c1ccco1	-30.2*	-1.8	-15.3	2.5	-3.0
CC(=O)c1cccc(OCC(O)CNCCc2ccc(Cl)cc2)c1 (stereo not given)	-5.5	13.9	-1.0	26.4	8.8
Cc1ccc(NC(=O)Cn2c(=O)n(CCCCCC(=O)NCc3ccc(F)cc3)c(=O)c3sccc32)cc1C	-0.3	.	0.5	5.1	.
CC(=O)c1ccc(C(=O)N2CCCC(Nc3ccc(C(C)C)cc3)C2)s1 (stereo not given)	-20.0	-15.6	-0.1	1.6	?
Cn1c(NCc2c[nH]c3ccccc23)nc2ccccc21	-5.5	4.6	-7.0	0.6	-3.4
CCCCCN1C(C(=O)c2ccccc2)=C(NC(=O)c2ccc(OC)cc2)c2ccccc2S1(=O)=O	10.1	.	-2.8	2.2	.
O=C(N1CCOCC1)N1CCN(c2ccccc2)CC1	-0.2	-15.9	-0.2	0.8	?
O=C(c1cc(COc2cccc(C(F)(F)F)c2)on1)N1CCC(c2ccncc2)CC1	12.3	7.4	-4.2	0.5	-1.2
C=CCn1c(NCc2c[nH]c3ccccc23)nc2ccccc21	-58.6*	27.3	-13.8	0.7	-1.2
CCCCNC(=O)C1CCN(c2nc3ccccc3nc2C(F)(F)F)CC1	-3.2	.	-3.6	2.4	.
COC(=O)c1ccc(NC(=O)COC(=O)c2nc3nccc(C)n3n2)cc1	-35.0*	-19.9	-2.2	3.5	-0.7
O=C(NC1(C(F)(F)F)NC(=O)N(CCc2ccccc2)C1=O)c1ccccc1Cl (stereo not given)	3.0	.	-4.0	6.0	.
COc1ccc(Cn2c(SCc3ccc(C(=O)NC4CCCCC4)cc3)nc3ccncc32)cc1	-8.3	.	-4.1	12.3	.
CCn1cc(C(=O)N2CCN(c3cccc(Cl)c3)CC2)c2cc(OC)c(OC)cc2c1=O	-52.8*!	-2.3	0.2	3.8	0.2
CCC(C)N(CCNC(=O)c1ccc2c(c1)NC(=O)c1ccccc1S2)C1CCCCC1 (stereo not given)	0.9	1.7	-1.7	30.4*	2.8
COc1ccccc1C(=O)NCCC(=O)NCCC12CC3CC(CC(C3)C1)C2	-30.5*	-2.2	-6.5	2.1	-0.1
Cc1ccc(-n2c(SCc3ccccc3F)nc3[nH]ncc3c2=O)cc1Cl	34.2	.	-8.2	3.3	.
CC(C)c1ccc(/C=C/C(=O)Nc2nn[nH]n2)cc1	-30.6*	14.9	-3.8	2.8	-2.4
CN(C)c1ccc(C(=O)/C=C/c2ccc(Br)cc2)cc1	-33.1*	16.0	-3.5	4.9	17.5
SMILES	D1 antag	TRPV1 potentiator	D1 PAM	D1 ag	TRPV1 ag
O=C(c1cc2cc(F)ccc2[nH]1)N1CCCC(Nc2ccc(F)cc2)C1 (stereo not given)	-35.3*	-9.1	-8.4	6.1	?
O=C(O)CCc1ccc(-c2ccccc2)n1CC(=O)Nc1cccc(C(F)(F)F)c1	-65.3*	1.8	-8.9	1.0	8.9
O=C(OCc1nnc(-c2ccc(Cl)cc2)o1)C12CC3CC(CC(O)(C3)C1)C2	-75.3*	-0.2	-8.0	8.3	4.3
CCCN(C(=O)c1cc(S(=O)(=O)N2CCc3ccccc32)cn1C)c1ccc(OCC)cc1	0.8	.	-3.0	-1.3	.
Cc1nc(-c2ccccc2)nc2sc(C(=O)c3ccc(F)cc3)c(N)c12	10.3	-1.8	-1.9	34.1*	5.5
CC(C)CC(NC(=O)C1CCC(C)CC1)C(=O)Nc1ccccn1 (stereo not given)	-32.4*	-6.7	-6.6	0.4	17.3
COc1cc(NC(=O)Cn2c(=O)n(C(C)C)c(=O)c3oc4ccccc4c32)cc(OC)c1	-6.1	.	0.9	1.3	.
CCOc1ccc(-c2nnc3ccc(SC(C)C)nn23)cc1	-42.3*	-12.6	-3.1	2.1	25.5
CC(C)(C)NC(=O)Cn1nnc(-c2ccc(OCc3c(F)cccc3Cl)cc2)n1	-31.8*	2.8	-5.5	8.9	5.6
